Measured values published in PubChem BioAssay AID1851 (National Center for Advancing Translational Sciences (NCATS), 2009).
The whole screen tested about 16,000 compounds, of which about 5,800 (36%) were called active. Not shown: some 23% with an inconclusive outcome. The list shows a part of the results. A number with no mark means an inactive call. The call rests on the fitted dose curve; in most records, active means well fitted curve in the direction sought with a large enough effect; inconclusive means small, poorly fitted or top-dose-only effect, or effect the other way; inactive means no such curve, though single readings can be large or run the other way.

molecular target: Cytochrome P450 2C19 (Homo sapiens) (UniProt P33261); experiment: Cytochrome panel assay with activity outcomes; details: recombinant CYP, pro-luciferin dealkylation, luminescence, p450-cyp2c19; series mostly up to 57.1 µM; activity, negative = inhibition: at the top concentration
On the % scale 0 is the no-effect control and ±100 the full control effect.

Chain of Cytochrome P450 2C19 (Homo sapiens) (P33261 whole entry, looked up): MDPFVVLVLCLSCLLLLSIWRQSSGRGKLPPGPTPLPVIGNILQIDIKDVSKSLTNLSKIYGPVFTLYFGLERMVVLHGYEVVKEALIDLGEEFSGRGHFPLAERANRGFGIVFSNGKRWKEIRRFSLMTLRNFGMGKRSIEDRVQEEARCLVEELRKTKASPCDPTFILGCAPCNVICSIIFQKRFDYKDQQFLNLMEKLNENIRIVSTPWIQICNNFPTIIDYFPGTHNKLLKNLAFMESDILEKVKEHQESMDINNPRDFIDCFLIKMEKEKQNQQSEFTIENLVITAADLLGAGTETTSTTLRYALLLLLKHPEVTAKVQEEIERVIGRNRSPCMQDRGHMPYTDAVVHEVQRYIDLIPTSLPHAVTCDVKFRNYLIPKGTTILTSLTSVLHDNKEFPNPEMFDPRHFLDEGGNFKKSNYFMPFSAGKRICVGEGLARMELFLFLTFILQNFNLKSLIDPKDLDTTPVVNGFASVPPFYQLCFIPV

SMILES	AC50	activity, negative = inhibition
COC(=O)N1CCC[C@@]2(CCN(C(=O)Nc3cccc(C#N)c3)C2)C1	–	-28.2%
CCOc1cc(CNCCc2ccc(S(N)(=O)=O)cc2)cc(Cl)c1OCc1ccccc1	3.55 µM (active)	–
CO[C@H]1COC(=O)[C@H](C)NC(=O)C/C=C\[C@@H](C)[C@@H](NS(=O)(=O)c2ccc(C)cc2)COC(=O)[C@H](OCc2ccccc2)/C=C\[C@@H]1C	–	6.49% [at 11.4 µM]
COc1ccccc1OCCn1cc(C(=O)c2ccco2)c2ccccc21	1 µM (active)	–
COc1ccc2c(c1)nc(SCC(=O)c1ccc(Br)s1)n2C	0.398 µM (active)	–
CCOc1ccc(CCNC(=O)C2CCN(S(=O)(=O)CC)CC2)cc1OCC	–	-24.6%
O=c1nc(-c2ccccc2)cc(C(F)(F)F)[nH]1	–	-28.7%
COc1ccc(-n2c(=O)c(-c3ccc(Cl)cc3)nc3cnc(N4CCNCC4)nc32)cc1	–	-24.1%
Cc1ccccc1-c1nc(N2CCN(C)CC2)c2ccccc2n1	–	-8.98%
c1ccc2c(CN3CCN(Cc4c[nH]c5ccccc45)CC3)c[nH]c2c1	–	1.09% [at 11.4 µM]
N=c1n(CCN2CCOCC2)c2ccccc2n1CC(=O)c1ccc(Cl)c(Cl)c1	6.31 µM (active)	–
O=C1C=C(NCCc2cc(Br)c(O)c(Br)c2)C(=O)c2ncccc21	0.501 µM (active)	–
COc1cc(C=O)ccc1OCCCOc1ccccc1C(=O)O	–	-6.37%
C[C@]1(c2ccccc2)OC(C(=O)O)=CC1=O	–	-35.6%
C=C(C)C(=O)N1CC2(CC(c3cccc(NC(=O)c4ccccc4)c3)=NO2)C[C@@H]1C(N)=O (stereo partly specified)	–	-42%
Cn1sc(NC(=O)c2ccccc2)nc1=O	–	-23.1%
O=C(CCc1ccccc1)NNC(=O)C1CCCCC1	25.1 µM (active)	–
COCc1nnc(NC(=O)c2ccc(S(=O)(=O)N3CCCCCC3)cc2)o1	–	-18.3%
CCC1CCCCN1CCn1c(=S)[nH]c2cc(OC)c(OC)cc2c1=O (stereo unspecified)	–	2.9%
CC1CC/C(=C\c2ccc3c(c2)OCO3)C(=O)/C1=C/c1ccc2c(c1)OCO2 (stereo unspecified)	2.82 µM (active)	–
O=C(CCCCn1c(=S)[nH]c2ccsc2c1=O)NCc1ccco1	14.1 µM (active)	–
O=C(c1cnccn1)N1CCC2(CC1)CCN(c1ccccn1)CC2	–	-16.2%
CN1CCN(CCCN2c3ccccc3Sc3ccc(S(=O)(=O)N(C)C)cc32)CC1	–	2.33% [at 25.6 µM]
OC[C@@H]1O[C@H](O)[C@@H](Cl)[C@H](O)[C@@H]1O	–	27.9%

SMILES	AC50	activity, negative = inhibition
Clc1ccc(-c2nnc(-c3ccccc3)c(N3CCSCC3)n2)cc1	14.1 µM (active)	–
O=c1[nH][nH]c(C(F)(F)F)c1C=Nc1ccccc1Cl	–	-12.3%
O=S(=O)(c1ccccc1)N1CCC2(CCN(Cc3nccs3)CC2)CC1	–	-13.1%
Cc1cc(C)nc(SCc2nnc(SCC(N)=O)n2Cc2ccco2)n1	–	-67.7%
CS(=O)(=O)N1CCC[C@@]2(CCN(C(=O)Nc3cccc(C#N)c3)C2)C1	–	26.6%
CN(C)c1ccc(-c2nc(NCCc3cnc[nH]3)c3ccccc3n2)cc1	1.58 µM (active)	–
Cc1cc([N+](=O)[O-])nn1Cc1ccccc1F	11.2 µM (active)	–
Cc1ccc(NC(=O)N/C=C/c2ccco2)cc1C	3.16 µM (active)	–
COC(=O)[C@@]1(Cc2ccc(F)cc2)[C@H]2c3cc(C(=O)N4CCCC4)n(CCc4c[nH]c5ccccc45)c3C[C@H]2CN1C(=O)c1ccccc1	10 µM (active)	–
COc1ccc(C[N+](C)(C)N)cc1OC	–	22.8% [at 11.4 µM]
Cc1noc(C)c1-c1cncnc1NC1CC1	–	-20.9%
COc1ccc(N2CCN(C(=S)Nc3cccc(C)c3)CC2)cc1	–	-9.17%
COc1c(/C=N/Nc2ccc([N+](=O)[O-])cc2[N+](=O)[O-])c(C)nn1-c1ccccc1	–	-25.7%
Cc1nc(NS(=O)(=O)c2ccc(Br)cc2)c2c3c(sc2n1)CCC3	3.55 µM (active)	–
Cc1ccc(NC(=O)N/C=C/c2ccc(Cl)cc2)cc1	–	-10%
COc1ccc2nc(NCN3C(=O)c4ccccc4C3=O)sc2c1	2.51 µM (active)	–
S=c1nc(-c2ccccc2)oc2c1CCCC2	15.8 µM (active)	–
Cc1nc2cnc(N3CCOCC3)nc2n(C)c1=O	–	-28.1%
CCNc1ncc2nc(-c3cccs3)c(=O)n(C)c2n1	–	2.33%
O=C(O)/C=C\C(=O)Nc1ncn[nH]1	–	10.9% [at 11.4 µM]
CN1CCc2cc(Cl)c(O)cc2[C@@H](c2ccccc2)C1	inactive	–
O=C(CSc1ccc(Cl)cc1)Nc1cccc(-c2nc3ncccc3o2)c1	8.91 µM (active)	–
Cc1cnc(CNc2nc(-c3cccnc3)nc3ccccc23)cn1	–	-29.8%
Cc1ccc(CN2CC34C=CC(O3)C(C(=O)NCc3ccc5c(c3)OCO5)C4C2=O)cc1 (stereo unspecified)	15.8 µM (active)	–

SMILES	AC50	activity, negative = inhibition
COc1ccccc1C1(CC(=O)Nc2nccs2)CCOC(C(C)C)C1 (stereo unspecified)	1.58 µM (active)	–
CCN(CC)CC[n+]1ccc2c(C)c3[nH]c4ccc(O)cc4c3c(C)c2c1	–	42.4% [at 11.4 µM]
Cc1cc2cccc(C)c2nc1SCC(=O)N(C)c1nc(-c2ccccc2)cs1	–	-27.1%
COc1ccc(/C=C2\OC(=O)c3c(OC)cccc32)cc1OC	8.91 µM (active)	–
CCOc1ccc(C2C(C(=O)O)c3ccccc3C(=O)N2CCN2CCOCC2)cc1 (stereo unspecified)	–	2.08%
Cc1ccc(NNS(=O)(=O)c2ccc(C)cc2)cc1	7.08 µM (active)	–
CC(=O)NCCNc1cc(-c2ccccc2C)ncn1	–	9.99%
CN1CCN(c2ncncc2-c2ccc(N(C)C)cc2)CC1	10 µM (active)	–
C[C@@]12C[C@H](O)[C@@H]3[C@H](CCC4=CC(=O)CC[C@]43C)[C@H]1CC[C@@H]2c1csc(N)n1	3.98 µM (active)	–
N#Cc1cccc(NC(=O)N2CCC3(CC2)CCN(C(=O)c2cccc(F)c2)CC3)c1	–	-25.9%
Cc1nn(C(=O)c2ccco2)c(C)c1Sc1ccccc1	6.31 µM (active)	–
CN(C)c1ncc2ncc(=O)n(C3CC3)c2n1	–	-21.5%
COC(=O)C/C=C\[C@H](C)[C@@H](OC)c1ccccc1Br	–	-6.61% [at 11.4 µM]
COC(=O)C/C=C\[C@@H](C)[C@@H](/C=N\O[C@@H](C)CN1CCCc2nc(C)c(C)cc21)OC	–	-26.4% [at 11.4 µM]
CCC(c1nnnn1CCOC)N1CCN(C(=O)c2ccco2)CC1 (stereo unspecified)	3.98 µM (active)	–
COC(=O)/C=C\CCc1coc(/C=C\CNC(=O)OC)n1	–	31.7% [at 11.4 µM]
CCN1C(=O)[C@H]2[C@H]3[C@H](O)[C@H](O)C/C(=N/OCC[C@H]4C=C[C@H](OC(C)=O)[C@@H](COC(C)=O)O4)[C@@H]3CC[C@@H]2C1=O	–	0.181% [at 11.4 µM]
O=c1c2ccccc2nc(SCc2ccccc2Cl)n1Cc1ccccc1	2.82 µM (active)	–
COc1ccccc1NC(=O)[C@H](COCc1ccccc1)NC(=O)OC(C)(C)C	3.55 µM (active)	–
COc1ccc(N2CCN(C(=O)CSc3nnc4c5cc(C)ccc5n(C)c4n3)CC2)cc1	1 µM (active)	–
CN(C)c1ccc(-c2ccc3ncnc(NCc4ccccc4)c3c2)cc1	7.94 µM (active)	–
COc1ncc2nc(-c3ccc(Cl)cc3)c(=O)n(C)c2n1	–	0.0431%
COC(=O)c1nn(-c2cccc(C(F)(F)F)c2)c(=O)cc1Sc1ccccn1	5.62 µM (active)	–
CCCC[P+](CCCC)(CCCC)Cc1ccc(NC(=O)[C@@H](Cc2ccc3ccccc3c2)NC(=NC2CCCCC2)NC2CCCCC2)cc1	–	1.34%

SMILES	AC50	activity, negative = inhibition
CC(=O)N1N=C(c2cccc([N+](=O)[O-])c2)OC1c1ccccc1Cl (stereo unspecified)	2.82 µM (active)	–
O=C(c1cc(C(F)(F)F)cc(C(F)(F)F)c1)N1CCC[C@@]2(CCN(c3ccccc3)C2)C1	–	-33.8%
CC1=CC(=C2C(=O)c3ccccc3C2=O)C=C(C)O1	25.1 µM (active)	–
NNC(=O)Cc1cccnc1	–	7.22% [at 11.4 µM]
CN(C)CC[C@@H](c1ccccc1)c1ccccn1	–	26.1%
COC(=O)C(Cc1ccc(OC(=O)c2ccc(Cl)cc2)cc1)N1Cc2ccccc2C1=O (stereo unspecified)	2.82 µM (active)	–
CC(=O)NC1=NC(=O)C(C)S1 (stereo unspecified)	–	17.4%
Cc1cccc(CNc2ncncc2-c2cccc(NS(C)(=O)=O)c2)c1	6.31 µM (active)	–
COc1ccc(OC)c(NC(=O)Cn2cccc2)c1	6.31 µM (active)	–
COc1ccc(CNn2c(C)nc3ccccc3c2=O)cc1	0.316 µM (active)	–
CC(C)c1ccc(/C=C2\C=C(c3ccc4ccccc4c3)OC2=O)cc1	–	-31.6% [at 11.4 µM]
C=CCc1cc(C=O)cc(OC)c1OCc1ccc(Cl)cc1	0.794 µM (active)	–
COC(=O)N1CCC2(CC1)CCN(c1cccc(-c3ccccc3)c1)CC2	–	-33%
N#CC(c1ccccc1F)(c1ncc(C(F)(F)F)cc1Cl)N1CCOCC1 (stereo unspecified)	11.2 µM (active)	–
CCC(=O)OCC(=O)[C@@]1(OC(=O)CC)[C@H](C)C[C@@H]2[C@H]3CCC4=CC(=O)C=C[C@]4(C)[C@]3(Cl)[C@@H](O)C[C@@]21C	–	-4.54% [at 25.6 µM]
COCCNc1ncnc2ccc(-c3c(C)noc3C)cc12	10 µM (active)	–
CCn1c(CCNC(=O)c2ccccc2Cl)n[nH]c1=S	–	-10.1%
COc1ccc(NC(=O)c2ccc(C(=O)c3cc(OC)ccc3OC)cc2)cc1	–	9.75%
CC1(C)CC(=O)c2c(Cc3ccccc3)n[nH]c2C1	15.8 µM (active)	–
Cc1cc(SCC(=O)c2ccccc2)nc(SCC(=O)c2ccccc2)n1	2 µM (active)	–
CCC(=O)N(C)/C=C1\Sc2ccccc2C1=O	20 µM (active)	–
Cc1ccc(N(C(C)C(=O)Nc2cc(Cl)ccc2Oc2ccccc2)S(C)(=O)=O)cc1 (stereo unspecified)	1.41 µM (active)	–
CC1Cc2ccccc2N1C(=O)C1CCCCN1S(=O)(=O)c1ccccc1 (stereo unspecified)	2.24 µM (active)	–
Cc1ccc(-n2c(=O)c3sccc3n(CC(=O)NCc3ccco3)c2=O)cc1F	–	28.2%
